Shown is part of a subset that was picked to be rich in hits.
HT1080 IDH1KD tx – qHTS for induction of synthetic lethality in tumor cells producing 2HG: qHTS for the HT-1080-IDH1KD cell line; 2% of 360,000 active; HT-1080 IDH1 knockdown viability, ATP luminescence, 48 h; Potency, µM (highest dose often 46.1 µM), for the others: at the highest dose activity, negative = toxicity, usual class: cytotoxic;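 further: potency means the concentration at half of the fitted maximal effect; 0% = DMSO wells and -100% = cell-free medium wells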
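After a 2 h attachment period, IDH1KD HT-1080 cells took pin-transferred compound for 48 h at 37 °C; ATP-based luminescence after 10 min room-temperature reagent incubation reported viability.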
HT1080NT lethal – qHTS for induction of synthetic lethality in tumor cells producing 2HG: qHTS for the HT-1080-NT fibrosarcoma cell line | HT-1080-NT fibrosarcoma viability, CellTiter-Glo ATP luminescence, 48 h | Potency, µM (top dose mostly 46.1 µM), inactives show at the highest dose activity, negative = less viability, actives largely listed as cytotoxic | 1.6% of 360,000 active | AID 686970, 2013;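 further: NT is the 2HG producing partner of a matched IDH1 knockdown line; potency means the concentration at half of the fitted maximal effect; 0% = DMSO-treated cells and -100% = media-only wells without cells; nearly all actives have a fitted effect of over 55% in size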
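Read-out is CellTiter-Glo luminescence after 10 minutes at room temperature, following 48 hours' compound treatment of HT-1080-NT cells (750 cells/well, RPMI, 5% FBS, 37 degrees C).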
ALOX12 inh – Primary qHTS assay for inhibitors of human arachidonate 12S-lipoxygenase (ALOX12): Round 2; Polyunsaturated fatty acid lipoxygenase ALOX12 (Homo sapiens), P18054; Potency, µM (doses to about 108 µM), for inactives: at the top dose activity change, negative = inhibition, actives largely listed as inhibitors; 1.1% of 580,000 active; AID 1671190, 2021; purified 12hLO, xylenol orange hydroperoxide absorbance; further: potency means the concentration at half of the fitted maximal effect
Target sequence (P18054 whole entry, looked up): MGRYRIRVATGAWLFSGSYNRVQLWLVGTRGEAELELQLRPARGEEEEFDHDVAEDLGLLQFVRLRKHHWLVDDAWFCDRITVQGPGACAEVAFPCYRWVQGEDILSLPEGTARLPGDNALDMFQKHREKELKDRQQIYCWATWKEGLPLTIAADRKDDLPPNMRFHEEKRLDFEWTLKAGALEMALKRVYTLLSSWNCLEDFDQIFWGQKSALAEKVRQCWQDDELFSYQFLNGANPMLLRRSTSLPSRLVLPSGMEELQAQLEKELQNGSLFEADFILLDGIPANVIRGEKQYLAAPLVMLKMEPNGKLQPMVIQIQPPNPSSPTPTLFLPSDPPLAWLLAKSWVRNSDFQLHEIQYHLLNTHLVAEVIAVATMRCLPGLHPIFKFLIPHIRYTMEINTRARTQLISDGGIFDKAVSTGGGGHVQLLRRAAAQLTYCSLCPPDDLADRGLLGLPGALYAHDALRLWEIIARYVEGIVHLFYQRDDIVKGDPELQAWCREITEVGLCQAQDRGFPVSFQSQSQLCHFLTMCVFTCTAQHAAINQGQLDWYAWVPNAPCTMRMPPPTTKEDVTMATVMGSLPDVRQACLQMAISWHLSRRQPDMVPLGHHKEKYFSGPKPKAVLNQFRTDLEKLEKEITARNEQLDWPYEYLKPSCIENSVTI
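Purified human 12hLO at 150 nM in 25 mM Hepes, 0.01% Triton X-100, pH 7.0, preincubated 15 min at room temperature with compound. Reaction started with 40 uM arachidonic acid, 30 min at room temperature. Hydroperoxide measured by Fe-xylenol orange, 573/405 nm absorbance ratio.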
IL-1B inflam inh – qHTS for Inhibitors of Inflammasome Signaling: IL-1-beta AlphaLISA Primary Screen. 4.7% of 360,000 active. activity change, % at 57.5 µM. THP-1 LPS/ATP IL-1B secretion, AlphaLISA, 16 h; active compounds read low; in the data active means activity change below about -50%; inconclusive means mostly about -30% to -49%
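THP-1 cells pretreated 1 hr with compounds (up to 57.5 uM final), then stimulated with LPS (250 ng/mL final) plus ATP (1.25 mM final); secreted IL-1B measured by AlphaLISA after 16 hr, decreased signal indicating inhibition.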
TDP1 cell CPT – qHTS for Inhibitors of human tyrosyl-DNA phosphodiesterase 1 (TDP1): qHTS in cells in presence of CPT; 12% of 420,000 active; Potency, µM (top dose mostly 46.2 µM), for the others: at the highest dose activity change, negative = growth inhibition, actives largely listed as inhibitors; chicken DT40 Tdp1-/-;hTDP1 cells + 20 nM CPT, ATP luminescence, 48 h; AID 686979, 2013; further: potency means the concentration at half of the fitted maximal effect; nearly all actives have a fitted effect of over 55% in size
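Chicken DT40 Tdp1-/- cells stably complemented with human TDP1 were seeded at 400 cells/well in medium containing 20 nM camptothecin, exposed to pin-transferred compounds, and grown at 37 °C for at least 48 hr. Viability was read as ATP luminescence.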
TDP1 cell noCPT – qHTS for Inhibitors of human tyrosyl-DNA phosphodiesterase 1 (TDP1): qHTS in cells in absence of CPT | DT40 Tdp1-/- hTDP1 cells, no CPT, ATP luminescence, 48 h | Potency, µM (titrated, usually from 46.2 µM), for inactives: top-dose activity change, negative = growth inhibition, most hits filed as inhibitors | 15% of 420,000 active | AID 686978, 2013; further: potency means the concentration at half of the fitted maximal effect; nearly all actives have a fitted effect of over 55% in size
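Growth kinetics read by CellTiter-Glo luminescence after ≥48 hr at 37 °C. Cells: DT40 Tdp1-/- stably carrying human TDP1, 400 per well, compound exposure in the absence of CPT (DMSO vehicle).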
The depositor's hits bear a star; u = inconclusive; x = no result shown; [ ] = another dose, or the depositor's remark. Unless noted, the call rests on the fitted dose curve; in most records, active means well fitted curve in the direction sought with a large enough effect; inconclusive means small, poorly fitted or top-dose-only effect, or another doubt; inactive means no such curve, though single readings can be large; an effect the other way counts as inactive or inconclusive. Unless noted, on the % scale 0 is the no-effect control and ±100 the full control effect.

SMILES	HT1080 IDH1KD tx	HT1080NT lethal	ALOX12 inh	IL-1B inflam inh	TDP1 cell CPT	TDP1 cell noCPT
CCc1nc2c(OCc3ccc(OC(F)F)cc3)cccn2c1N(C)C(=O)c1ccco1	10%	17%	u	-13	u	u
O=C(Nc1ccc(F)c(Cl)c1)C1Cc2c(-c3ccco3)ccnc2O1 (configuration not stated)	-19%	-18%	u	0	23µM*	15µM*
Cc1cccc2c1N(Cc1ccccc1OCCC(C)C)C(=O)C2=O	x	x	-2%	x	15µM*	12µM*
COC(=O)[C@]12CCCCC=C1N(Cc1ccc(Cl)cc1Cl)C(=O)[C@H](CC(=O)NCc1cccs1)C2	-28%	-24%	-28%	0	u	23µM*
CN(C)CCCN(C(=O)c1ccco1)c1nc2c(F)cc(F)cc2s1	-18%	-29%	-3%	-25	u	21µM*
CN(C)C(=O)CN1CCN(C(=O)c2cc(-c3cccnc3)nc3ccccc23)CC1	x	x	-9%	x	x	x
Nc1c(C(=O)c2ccccc2)sc(Nc2ccc(Cl)c(Cl)c2)c1C(=O)Nc1ccccc1	x	x	u	x	u	4.1µM*
O=C(Nc1ccc(N2CCOCC2)c(S(=O)(=O)Nc2ccccc2Cl)c1)c1ccc(F)cc1	-15%	-5%	u	-56*	u	u
COC(=O)C1Cc2c([nH]c3ccccc23)C2(CCN(Cc3ccccc3)CC2)N1 (configuration not stated)	18µM*	18µM*	u	-86*	u	21µM*
CC(/C=N/O)=N/N=C(C)\C=N\O	x	x	8%	x	x	x
CCCCCCn1nc(C(=O)N(C)Cc2cccc(OC)c2)c2ccccc2c1=O	x	x	-19%	x	x	x
CCOc1ccc(NC(=O)Cc2coc3ccc(C)cc23)cc1	x	x	-11%	x	16µM*	21µM*
Cc1c(Cl)cccc1NC(=S)NCc1ccccc1	-10%	-9%	u	u	-3%	u
CCOc1cccc(=O)c2c(C)n(CC(=O)c3ccccc3)c(C)c12	-4%	-7%	5%	-59*	u	u
CC(=O)Nc1ccc(S(=O)(=O)Oc2ccc(N3C(=O)C4CCCCC4C3=O)cc2)cc1 (configuration not stated)	-12%	-17%	0%	26	16µM*	18µM*
COc1cc2c(cc1OC)C(COc1ccc(C(C)C)cc1)NCC2 (configuration not stated)	-6%	-11%	-24%	-20	u	16µM*
CN1CCC(N2CC[C@H](c3nnc(-c4ccc(N(C)C)cc4)o3)C2)CC1	x	x	24%[176 µM]	x	x	x
O=C(Cn1c(=O)c(CCC(=O)NC2CC2)nc2ccccc21)Nc1cccc(C(F)(F)F)c1	x	x	6%	x	x	x
Cc1ccc(Cl)cc1NC(=S)N(CCCN1CCOCC1)Cc1ccccn1	0%	3%	-10%	-12	-1%	-1%
CCCc1cc(=O)[nH]c(Nc2nc(C)c3ccccc3n2)n1	x	x	-2%	x	x	x
C=CCc1ccccc1OCC(O)Cn1nc(C(N)=O)c2ccccc2c1=O (configuration not stated)	x	x	8%	x	x	x
COc1ccc(-c2noc(CN3CCN(c4cccc(Cl)c4)CC3)n2)cc1	x	x	-6%	x	u	u
CCOC(=O)CC(NS(=O)(=O)c1cc(-c2cc(C)no2)ccc1C)c1ccc(C)cc1 (configuration not stated)	x	x	-28%	x	21µM*	8.2µM*
Cc1ccc(CN2CCOC[C@H]2c2ncc(C(C)(C)C)[nH]2)cc1	x	x	64%[176 µM]	x	x	x
